# Results filed as inconclusive are left out. Active and inactive are the calls of the source. How the source made its calls, unless noted: active means hit-call score of the fitted dose curve at least 0.9, where 1 is the maximum; inactive means score below 0.9.
# Key:
# [1] = CCTE_Shafer_MEA_acute_spike_number: CCTE's Neural Acute Assay for Total Number of Spikes, Shafer Lab (AID 2284008);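 on AC50: curve fitted for decrease in spike count so AC50 reflects inhibitors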
# Outline: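 Rat cortical cultures, DIV 13/15, 37 C. 40 min baseline rec, cpd 0.03-40 uM, 40 min post-dose rec. Band-pass 300-5000 Hz, spike threshold 8x rms; % change in spike count per well, DMSO neg ctrl, loss-of-signal fit.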
# [2] = CCTE_Shafer_MEA_acute_firing_rate_mean: CCTE's Neural Acute Assay for Mean Firing Rate, Shafer Lab (AID 2284009);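 further: analyzed for loss of signal so actives lower firing rate relative to DMSO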
# Outline: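 Rat primary cortical neurons on 48-well MEA plates, dosed at 0.03-40 uM on DIV 13 or 15; 40 min spontaneous activity recorded at 37 C before and after compound. Spike rate per electrode averaged per well, expressed as percent change from baseline.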
# [3] = CCTE_Harrill_HTTr_Viability_MCF7: CCTE's 6-hour Cell Viability Assessment for the High-Throughput Transcriptomics (HTTr) Platform, in MCF-7 cells cultured in DMEM + 10% fetal bovine serum, Harrill Lab (AID 2284010)
# Outline: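 Membrane integrity was scored by high-content imaging of propidium iodide dye exclusion after a 6 h exposure across an eight-point dilution series. Data were fitted bidirectionally relative to DMSO as negative control and baseline.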
# [4] = CCTE_Harrill_HTTr_Apoptosis_MCF7: CCTE's 6-hour Apoptosis Assessment for the High-Throughput Transcriptomics (HTTr) Platform, in MCF-7 cells cultured in DMEM + 10% fetal bovine serum, Harrill Lab (AID 2284011)
# Outline: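 Read-out: CellEvent Caspase 3/7 Green signal by high content imaging, gain-of-signal indicating apoptosis. MCF-7 cells, DMEM + 10% FBS, eight-point dilution series, 6 h exposure. Curves fitted bidirectionally relative to DMSO negative control.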
# [5] = CCTE_Shafer_MEA_acute_burst_number: CCTE's Neural Acute Assay for Single-Electrode Bursts, Shafer Lab (AID 2284013)
# Outline: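 Primary rat cortical neurons on 16-electrode MEA wells, treated on DIV 13 or 15 with compound at 0.03-40 uM. Single-electrode burst count from 40-min recordings at 37 C before and after exposure; percent change from baseline per well, DMSO negative control.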
# [6] = CCTE_Shafer_MEA_acute_burst_duration_mean: CCTE's Neural Acute Assay for Mean Burst Duration, Shafer Lab (AID 2284014);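 further: hits are decreases in mean burst duration relative to DMSO controls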
# Outline: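 Rat primary cortical neurons on 48-well MEA, treated at DIV 13 or 15 with 0.03-40 uM in at least 3 wells. Value is percent change in mean burst duration, comparing 40 min recordings at 37 C before and during exposure.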
# [7] = CCTE_Shafer_MEA_acute_per_burst_spike_number_mean: CCTE's Neural Acute Assay for Average Number of Spikes Per Burst, Shafer Lab (AID 2284015);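 further: hits are decreases in mean spikes per burst versus baseline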
# Outline: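 We recorded spontaneous network firing of rat cortical neurons for 40 min before and 40 min during exposure to compound at 0.03-40 uM, at 37 C. Spikes were detected adaptively at 8x rms noise, and the change in average spikes per burst was fitted against DMSO.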
# [8] = CCTE_Shafer_MEA_acute_interburst_interval_mean: CCTE's Neural Acute Assay for Mean Interburst Interval, Shafer Lab (AID 2284016);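 further: percent change of mean interburst interval versus each well's own pre-dose baseline; curves fitted for decrease in interburst interval relative to DMSO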
# Outline: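 MEA recording of spontaneous network bursting in primary rat cortical cultures; mean interburst interval was compared before and after a 40-min compound exposure (0.03-40 uM) and expressed as percent change, relative to DMSO.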
# [9] = CCTE_Shafer_MEA_acute_burst_percentage_mean: CCTE's Neural Acute Assay for Percentage of Spikes in a Burst, Shafer Lab (AID 2284017);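 on AC50: curve fitted for loss of signal so potency reflects decreased burst percentage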
# Outline: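 Compounds were tested at 0.03-40 uM on primary rat cortical neuron networks grown over microelectrodes, with at least three wells per compound. Spontaneous firing was recorded for 40 min before and 40 min after dosing, and the change in burst percentage was computed per well.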
# [10] = CCTE_Shafer_MEA_acute_per_network_burst_spike_number_mean: CCTE's Neural Acute Assay for Average Number of Spikes in a Network Burst, Shafer Lab (AID 2284019);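 on AC50: curve fitted for loss of signal so actives reduce spikes per network burst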
# Outline: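 Rat primary cortical neurons on 48-well MEA at DIV 13 or 15, 37 C; compounds 0.03-40 uM, at least three wells each. 40-min baseline then 40-min exposure recording; percent change in mean spikes per network burst.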
# [11] = CCTE_Shafer_MEA_acute_per_network_burst_spike_number_std: CCTE's Neural Acute Assay for Standard Deviation of Number of Spikes in a Network Burst, Shafer Lab (AID 2284020);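 further: fitted for decrease in spike-number SD versus DMSO so actives lower it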
# Outline: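 Rat primary cortical neurons on 48-well MEA (16 electrodes/well), treated DIV 13 or 15 at 0.03-40 uM, ≥3 wells per compound. 40 min recordings at 37 C before and after dosing; value is percent change in network-burst spike-number SD, negative direction vs DMSO.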
# [12] = CCTE_Shafer_MEA_acute_per_network_burst_electrodes_number_mean: CCTE's Neural Acute Assay for Mean Number of Electrodes in a Network Burst, Shafer Lab (AID 2284021);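 further: curves fitted for decreases only so hits reduce electrodes per burst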
# Outline: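 Readout: % change in mean electrodes active per network burst, post- vs pre-treatment, each well. Spikes detected at 8x rms noise after 300-5000 Hz band-pass; rat cortical cultures, DIV 13/15, compounds 0.03-40 uM, DMSO baseline.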
# [13] = CCTE_Shafer_MEA_acute_network_burst_percentage: CCTE's Neural Acute Assay for Percentage of Network Bursts, Shafer Lab (AID 2284022);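 further: curves fitted for loss so actives lower network burst percentage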
# Outline: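 Rat cortical cultures, DIV 13/15; 20 min equilibration, 40 min baseline, compound 0.03-40 uM, 40 min recording, 37 C. Spikes: 300-5000 Hz band-pass, threshold 8x rms noise. Readout: % change in network-burst spike fraction; loss direction vs DMSO.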
# [14] = CCTE_Shafer_MEA_acute_cross_correlation_area: CCTE's Neural Acute Assay for Area of Cross Correlation, Shafer Lab (AID 2284024);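 further: area under pooled inter-electrode spike cross-correlation near zero lag as percent change from own baseline; curves fitted for loss of cross-correlation area so actives lower synchrony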
# Outline: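 Rat cortical cultures, DIV 13/15, MEA; spikes detected at 8x rms noise (300-5000 Hz band-pass). Compound 0.03-40 uM, ≥3 wells each. Readout: % change in pooled inter-electrode cross-correlation area vs own baseline; DMSO negative control.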
# [15] = CCTE_Shafer_MEA_acute_cross_correlation_HWHM: CCTE's Neural Acute Assay for Cross Correlation at Half Width at Half Maximum, Shafer Lab (AID 2284026);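 further: percent change per well from pre-dose baseline in spike cross-correlogram half width; hits are a decrease in cross-correlogram half width relative to DMSO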
# Outline: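 Read-out: half width at half maximum of action-potential cross-correlogram, percent change versus pre-treatment baseline, fitted in loss direction against DMSO. Rat cortical cultures, DIV 13 or 15, dosed 0.03-40 uM, 40-min recordings at 37 C.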
# [16] = CCTE_Shafer_MEA_acute_synchrony_index: CCTE's Neural Acute Assay for Synchrony, Shafer Lab (AID 2284027);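 further: network synchrony index of spontaneous spiking in primary rat cortical neurons on MEAs; fitted for loss of signal so actives lower synchrony relative to DMSO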
# Outline: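 Primary rat cortical neurons on 16-electrode MEA wells were recorded 40 min at baseline (DIV 13 or 15) and 40 min after compound (0.03-40 uM) at 37 C. Synchrony index (0-1) expressed as percent change from baseline, versus DMSO.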
# [17] = CCTE_Harrill_HTTr_CellCount_MCF7: CCTE's Cell Proliferation Assessment for the High-Throughput Transcriptomics (HTTr) Platform, Harrill Lab (AID 2284012; active means hit-call score of the fitted dose curve at least 0.9, where 1 is the maximum;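 further: cells exposed to compound for six hours; intended direction is loss of nuclei count meaning fewer cells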)
# Outline: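 MCF-7 cells were exposed for 6 h to an eight-point dilution series; Hoechst-labeled nuclei were counted by high content imaging. Curves were fitted bidirectionally against DMSO as negative control and baseline, with signal loss indicating reduced cell count.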
# [18] = biological target: Estrogen receptor (Homo sapiens) (UniProt P03372); experiment: CCTE_Deisenroth_AIME_96WELL_LUC_Active: CCTE's 96-well Estrogen Receptor Transactivation Assay with AIME metabolic competence (ERTA luciferase; metabolism positive), Deisenroth Lab (AID 2284023; active means hit-call score of the fitted dose curve at least 0.9, where 1 is the maximum)
# Chain of Estrogen receptor (Homo sapiens) (P03372 whole entry, looked up): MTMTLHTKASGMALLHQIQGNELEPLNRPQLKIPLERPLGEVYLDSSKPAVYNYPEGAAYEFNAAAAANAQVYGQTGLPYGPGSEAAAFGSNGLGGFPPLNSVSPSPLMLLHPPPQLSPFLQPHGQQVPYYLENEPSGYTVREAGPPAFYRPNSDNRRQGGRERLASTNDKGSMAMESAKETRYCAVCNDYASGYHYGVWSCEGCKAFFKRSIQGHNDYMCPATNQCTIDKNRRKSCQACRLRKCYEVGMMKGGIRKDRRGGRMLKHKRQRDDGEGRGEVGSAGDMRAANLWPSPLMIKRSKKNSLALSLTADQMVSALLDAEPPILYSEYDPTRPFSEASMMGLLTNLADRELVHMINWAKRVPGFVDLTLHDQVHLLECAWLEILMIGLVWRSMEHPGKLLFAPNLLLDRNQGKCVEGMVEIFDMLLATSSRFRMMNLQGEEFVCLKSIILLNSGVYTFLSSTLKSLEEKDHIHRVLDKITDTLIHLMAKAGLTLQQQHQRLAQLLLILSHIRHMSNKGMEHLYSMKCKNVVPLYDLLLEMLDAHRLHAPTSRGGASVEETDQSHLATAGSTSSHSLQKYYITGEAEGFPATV
# Outline: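 Chemicals pre-incubated 2 h with alginate-immobilized phenobarbital/beta-naphthoflavone-induced male Sprague Dawley rat liver S9, then medium transferred to VM7Luc4E2 cells for 24 h luciferase read-out. 10-point series 0.002 - 200 uM; fitted relative to 17beta-estradiol.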
# [19] = biological target: Estrogen receptor (Homo sapiens) (UniProt P03372); experiment: CCTE_Deisenroth_AIME_96WELL_LUC_Inactive: CCTE's 96-well Estrogen Receptor Transactivation Assay without AIME metabolic competence (ERTA luciferase; metabolism negative), Deisenroth Lab (AID 2284025; active means hit-call score of the fitted dose curve at least 0.9, where 1 is the maximum)
# Outline: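 VM7Luc4E2 breast cells, luciferase read 24 h after dosing with medium pre-incubated 2 h on alginate-water lids (metabolism negative). 10-point series 0.002–200 uM, single technical replicate, n≥4; fit relative to 17beta-estradiol.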
smiles,measurement,setting,value
COP(N)(=O)SC (configuration not stated),outcome,[1],inactive
same,outcome,[2],inactive
same,outcome,[3],inactive
same,outcome,[4],inactive
same,outcome,[5],inactive
same,outcome,[6],inactive
same,outcome,[7],inactive
same,outcome,[8],inactive
same,outcome,[9],inactive
same,outcome,[10],inactive
same,outcome,[11],inactive
same,outcome,[12],inactive
same,outcome,[13],inactive
same,outcome,[14],inactive
same,outcome,[15],inactive
same,outcome,[16],inactive
CCCN(CCC)c1c([N+](=O)[O-])cc(S(N)(=O)=O)cc1[N+](=O)[O-],AC50,[1],4.91 µM (active)
same,AC50,[2],4.91 µM (active)
same,outcome,[3],inactive
same,outcome,[4],inactive
same,outcome,[17],inactive
same,AC50,[5],4.69 µM (active)
same,outcome,[6],inactive
same,outcome,[7],inactive
same,AC50,[8],5 µM (active)
same,AC50,[9],5 µM (active)
same,outcome,[10],inactive
same,outcome,[11],inactive
same,outcome,[12],inactive
same,outcome,[13],inactive
same,outcome,[14],inactive
same,AC50,[15],10.5 µM (active)
same,AC50,[16],5 µM (active)
CCNc1nc(Cl)nc(NC(C)C)n1,outcome,[1],inactive
same,outcome,[2],inactive
same,outcome,[3],inactive
same,outcome,[4],inactive
same,outcome,[17],inactive
same,outcome,[5],inactive
same,outcome,[6],inactive
same,outcome,[7],inactive
same,outcome,[8],inactive
same,AC50,[9],13.9 µM (active)
same,outcome,[10],inactive
same,outcome,[11],inactive
same,outcome,[12],inactive
same,outcome,[13],inactive
same,outcome,[18],inactive
same,outcome,[14],inactive
same,outcome,[19],inactive
same,AC50,[15],11.8 µM (active)
same,AC50,[16],20 µM (active)
COP(=S)(OC)Oc1nc(Cl)c(Cl)cc1Cl,outcome,[1],inactive
same,outcome,[2],inactive
same,outcome,[3],inactive
same,outcome,[4],inactive
same,outcome,[17],inactive
same,outcome,[5],inactive
same,outcome,[6],inactive
same,outcome,[8],inactive
same,AC50,[9],0.102 µM (active)
same,outcome,[10],inactive
same,AC50,[11],0.358 µM (active)
same,outcome,[12],inactive
same,outcome,[13],inactive
same,outcome,[14],inactive
same,outcome,[15],inactive
same,outcome,[16],inactive
OC(c1ccc(Cl)cc1)(c1cncnc1)c1ccccc1Cl (configuration not stated),AC50,[1],0.792 µM (active)
same,AC50,[2],0.803 µM (active)
same,outcome,[3],inactive
same,outcome,[4],inactive
same,outcome,[17],inactive
same,AC50,[5],0.882 µM (active)
same,AC50,[6],5 µM (active)
same,AC50,[7],5 µM (active)
same,AC50,[8],3.27 µM (active)
same,AC50,[9],2.9 µM (active)
same,AC50,[10],1.62 µM (active)
same,AC50,[11],2.84 µM (active)
same,AC50,[12],2.52 µM (active)
same,AC50,[13],6.61 µM (active)
same,AC50,[14],0.761 µM (active)
same,AC50,[15],4.34 µM (active)
same,AC50,[16],3.05 µM (active)
CS/C(C)=N/OC(=O)N(C)SN(C)C(=O)O/N=C(\C)SC,outcome,[1],inactive
same,outcome,[2],inactive
same,outcome,[3],inactive
same,outcome,[4],inactive
same,outcome,[17],inactive
same,outcome,[5],inactive
same,outcome,[6],inactive
same,outcome,[7],inactive
same,AC50,[8],29.7 µM (active)
same,AC50,[9],25.5 µM (active)
same,AC50,[10],20 µM (active)
same,AC50,[11],25.3 µM (active)
same,AC50,[12],20 µM (active)
same,outcome,[13],inactive
same,outcome,[14],inactive
same,outcome,[15],inactive
same,AC50,[16],27.8 µM (active)

# From PubChem BioAssay (EPA / NIEHS)
